From PubChem BioAssay (NCI)
Compounds without any hit were thinned out: in the full panel of roughly 83,000, 20% have a hit.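 Single-dose data. Exposure time 48 hours. Values below 10 considered active.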 Activity calls are given as the source filed them.

Legend:
Assay in all cases: NCI-60 one-dose screen, 48 h (100 = growth as untreated, 0 = no growth, -100 = all killed)
Details in all cases: 10 µM unless noted
[1] = system: HCT-15 colon
[2] = system: HT29 colon
[3] = system: SNB-75 CNS
[4] = system: SNB-19 CNS
[5] = system: U251 CNS
[6] = system: PC-3 prostate
[7] = system: SK-MEL-5 melanoma
[8] = system: LOX IMVI melanoma
[9] = system: SK-MEL-28 melanoma
[10] = system: SK-MEL-2 melanoma
[11] = system: EKVX NSCLC
[12] = system: SN12C renal
[13] = system: UO-31 renal
[14] = system: TK-10 renal
[15] = system: ACHN renal
[16] = system: CAKI-1 renal
[17] = system: A498 renal
[18] = system: CCRF-CEM leukemia
[19] = system: MOLT-4 leukemia

Measured: growth

Cn1cnc2c1c(=O)n(CCC(=O)Nc1ccc(F)cc1)c(=O)n2C
inactive: [1] 104% | [2] 86.6% | [3] 94.6% | [4] 105% | [5] 96.2% | [6] 91.1% | [7] 107% | [8] 102% | [9] 110% | [10] 105% | [11] 107% | [12] 102% | [13] 92.7% | [14] 92.7% | [15] 114% | [16] 93.7% | [17] 96.8% | [18] 99.5% | [19] 106%

Cc1cc(N2CCCC2)nc(N(CCNc2ccnc3cc(Cl)ccc23)Cc2ccco2)n1
active: [2] 5.58% | [6] 0.723% | [7] -93% | [8] 4.43% | [19] -9.45%
inactive: [1] 18.3% | [3] 68.8% | [4] 29.4% | [5] 46.5% | [9] 31% | [10] 77.1% | [11] 36.1% | [12] 28.8% | [13] 10.8% | [14] 63.8% | [15] 39.6% | [17] 26.9% | [18] 11%

Cc1cc(N(CCCNc2ccnc3cc(Cl)ccc23)Cc2ccco2)nc(Cl)n1
inactive: [1] 48.5% | [2] 22.1% | [3] 66% | [4] 75.1% | [5] 60.7% | [6] 49% | [8] 42.2% | [9] 77.7% | [10] 65.4% | [11] 43.5% | [12] 58.8% | [13] 36.7% | [14] 62.6% | [15] 64.8% | [17] 46.1% | [18] 67.3% | [19] 43.4%
active: [7] -8.23%

Cc1cc(N(CCNc2ccnc3cc(Cl)ccc23)Cc2ccco2)nc(Cl)n1
inactive: [4] 15.4% | [11] 32.2% | [17] 20.8%
active: [1] 1.35% | [2] -33.4% | [3] -88.7% | [5] -66.5% | [6] -54.4% | [7] -63.4% | [8] -64.8% | [9] -33.4% | [10] -7.16% | [12] -79.2% | [13] -97% | [14] -74.4% | [15] -98.8% | [18] 0.284% | [19] -26.2%

Cn1cc(-c2csc(-c3cn(CCNC(=O)OC(C)(C)C)c4ccc(F)cc34)n2)c2cccnc21
inactive: [1] 52.8% | [2] 76.2% | [3] 86.3% | [4] 90.3% | [5] 82.2% | [6] 25.9% | [7] 23.6% | [8] 71.9% | [9] 88.7% | [10] 82.4% | [11] 55.9% | [12] 85.9% | [13] 39.7% | [14] 104% | [15] 69.2% | [17] 91.1% | [18] 33.5% | [19] 31.8%

O=C1CCCC=CC[C@H]2C=C(Cl)C(=O)C2=CC[C@H](CCCCC(F)(F)F)OC(=O)CCCC=CC[C@H]2C=C(Cl)C(=O)C2=CC[C@H](CCCCC(F)(F)F)OC(=O)CCCC=CC[C@H]2C=C(Cl)C(=O)C2=CC[C@H](CCCCC(F)(F)F)O1
inactive: [1] 68.6% [6.25 µM] | [2] 42.2% [6.25 µM] | [3] 95.9% [6.25 µM] | [4] 65.2% [6.25 µM] | [5] 36.4% [6.25 µM] | [6] 71.9% [6.25 µM] | [7] 59.4% [6.25 µM] | [8] 18.7% [6.25 µM] | [9] 71.8% [6.25 µM] | [10] 90.1% [6.25 µM] | [11] 98.4% [6.25 µM] | [12] 56.3% [6.25 µM] | [13] 78.9% [6.25 µM] | [14] 148% [6.25 µM] | [15] 71.2% [6.25 µM] | [17] 101% [6.25 µM] | [19] 15.2% [6.25 µM]
active: [18] 8.35% [6.25 µM]

Cc1ccc2oc(=O)cc(-c3sc(N4CCCCC4)nc3-c3ccccc3)c2c1
inactive: [1] 96.9% | [2] 99.9% | [3] 78.1% | [4] 95.3% | [5] 101% | [6] 88.1% | [7] 91.3% | [8] 91.2% | [9] 103% | [10] 93.7% | [11] 90.4% | [12] 50.2% | [13] 58% | [14] 161% | [15] 84.3% | [17] 109% | [18] 104% | [19] 97.3%

Cc1cc(N2CCCCC2)nc(N(CCCNc2ccnc3cc(Cl)ccc23)Cc2ccco2)n1
inactive: [1] 11.3% | [3] 54.3% | [4] 27.4% | [5] 24.7% | [10] 44.8% | [11] 39.4% | [12] 36.3% | [13] 15.6% | [14] 63.2% | [15] 38.8% | [17] 46.5% | [18] 19.5%
active: [2] 2.02% | [6] 2.61% | [7] -91.8% | [8] -34.7% | [9] -23.5% | [19] 6.82%
